From ChEMBL document CHEMBL1961873, “Compounds: GSK PKIS; Assays: Nanosyn kinase panel” (2012)

Columns and labels:
[1] = molecular target: RAC-alpha serine/threonine-protein kinase (Homo sapiens) (UniProt P31749); details: at 0.1 µM
[2] = molecular target: RAC-alpha serine/threonine-protein kinase (Homo sapiens) (UniProt P31749); details: at 1 µM
[3] = molecular target: RAC-beta serine/threonine-protein kinase (Homo sapiens) (UniProt P31751); details: at 0.1 µM
[4] = molecular target: RAC-beta serine/threonine-protein kinase (Homo sapiens) (UniProt P31751); details: at 1 µM
[5] = molecular target: RAC-gamma serine/threonine-protein kinase (Homo sapiens) (UniProt Q9Y243); details: at 0.1 µM
[6] = molecular target: RAC-gamma serine/threonine-protein kinase (Homo sapiens) (UniProt Q9Y243); details: at 1 µM
[7] = molecular target: G protein-coupled receptor kinase 6 (Homo sapiens) (UniProt P43250); details: at 0.1 µM
[8] = molecular target: G protein-coupled receptor kinase 6 (Homo sapiens) (UniProt P43250); details: at 1 µM
[9] = molecular target: T1, Rhodopsin kinase GRK7 (Homo sapiens) (UniProt Q8WTQ7); details: at 0.1 µM
T1 sequence (whole entry): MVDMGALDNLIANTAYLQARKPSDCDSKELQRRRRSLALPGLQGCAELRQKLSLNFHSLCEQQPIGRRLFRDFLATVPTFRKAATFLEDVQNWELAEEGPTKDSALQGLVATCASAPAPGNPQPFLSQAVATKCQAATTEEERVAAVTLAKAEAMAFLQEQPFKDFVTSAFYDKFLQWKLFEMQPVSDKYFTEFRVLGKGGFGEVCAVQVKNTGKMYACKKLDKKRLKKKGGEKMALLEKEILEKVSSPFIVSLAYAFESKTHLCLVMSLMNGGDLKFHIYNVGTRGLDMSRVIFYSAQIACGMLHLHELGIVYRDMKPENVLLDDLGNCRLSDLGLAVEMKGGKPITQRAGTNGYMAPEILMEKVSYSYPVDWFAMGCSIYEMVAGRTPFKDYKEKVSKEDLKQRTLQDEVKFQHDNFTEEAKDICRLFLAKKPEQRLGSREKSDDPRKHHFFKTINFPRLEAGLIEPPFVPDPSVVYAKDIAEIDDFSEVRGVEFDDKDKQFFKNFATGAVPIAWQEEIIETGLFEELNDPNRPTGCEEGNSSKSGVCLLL

[10] = molecular target: T1, Rhodopsin kinase GRK7 (Homo sapiens); details: at 1 µM

Chain of RAC-gamma serine/threonine-protein kinase (Homo sapiens) (Q9Y243 whole entry): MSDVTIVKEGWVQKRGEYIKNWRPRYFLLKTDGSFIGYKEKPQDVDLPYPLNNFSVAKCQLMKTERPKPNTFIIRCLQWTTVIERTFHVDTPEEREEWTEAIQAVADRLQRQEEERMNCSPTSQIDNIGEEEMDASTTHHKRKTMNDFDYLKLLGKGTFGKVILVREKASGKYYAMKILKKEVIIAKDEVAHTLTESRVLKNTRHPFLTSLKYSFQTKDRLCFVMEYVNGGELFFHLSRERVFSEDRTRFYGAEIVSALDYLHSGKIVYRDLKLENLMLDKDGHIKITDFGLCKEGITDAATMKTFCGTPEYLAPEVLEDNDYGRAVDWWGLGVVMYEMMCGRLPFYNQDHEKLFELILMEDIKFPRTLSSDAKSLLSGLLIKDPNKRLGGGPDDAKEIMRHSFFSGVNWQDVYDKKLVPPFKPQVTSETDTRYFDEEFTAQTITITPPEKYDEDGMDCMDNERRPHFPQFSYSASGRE
Chain of RAC-beta serine/threonine-protein kinase (Homo sapiens) (P31751 whole entry): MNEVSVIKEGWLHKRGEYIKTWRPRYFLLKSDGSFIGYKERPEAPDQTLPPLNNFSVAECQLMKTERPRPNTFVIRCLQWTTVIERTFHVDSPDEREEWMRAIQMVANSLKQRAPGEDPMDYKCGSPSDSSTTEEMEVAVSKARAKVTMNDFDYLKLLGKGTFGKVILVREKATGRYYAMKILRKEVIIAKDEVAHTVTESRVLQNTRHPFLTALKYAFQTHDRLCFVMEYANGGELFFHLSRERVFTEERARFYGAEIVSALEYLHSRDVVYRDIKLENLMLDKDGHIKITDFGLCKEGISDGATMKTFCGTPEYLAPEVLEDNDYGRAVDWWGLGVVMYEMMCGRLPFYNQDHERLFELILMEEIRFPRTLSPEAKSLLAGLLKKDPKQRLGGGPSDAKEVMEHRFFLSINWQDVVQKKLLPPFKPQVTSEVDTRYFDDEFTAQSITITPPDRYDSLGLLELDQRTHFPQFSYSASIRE
Chain of G protein-coupled receptor kinase 6 (Homo sapiens) (P43250 whole entry, looked up): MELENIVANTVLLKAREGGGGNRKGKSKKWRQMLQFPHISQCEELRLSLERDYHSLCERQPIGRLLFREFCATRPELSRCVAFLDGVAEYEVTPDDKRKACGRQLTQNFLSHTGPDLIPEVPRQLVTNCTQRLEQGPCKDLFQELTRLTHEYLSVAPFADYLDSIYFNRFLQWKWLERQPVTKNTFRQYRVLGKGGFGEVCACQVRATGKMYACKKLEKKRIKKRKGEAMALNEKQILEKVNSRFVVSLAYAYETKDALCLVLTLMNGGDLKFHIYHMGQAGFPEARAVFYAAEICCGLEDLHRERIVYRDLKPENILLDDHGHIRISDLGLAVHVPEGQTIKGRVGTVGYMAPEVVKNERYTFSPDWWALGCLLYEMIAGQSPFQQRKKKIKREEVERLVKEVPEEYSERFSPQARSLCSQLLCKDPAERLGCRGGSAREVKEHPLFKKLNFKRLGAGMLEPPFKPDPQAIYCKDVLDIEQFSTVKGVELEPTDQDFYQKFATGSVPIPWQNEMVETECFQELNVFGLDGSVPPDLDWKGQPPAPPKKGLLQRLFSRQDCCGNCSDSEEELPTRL
Chain of RAC-alpha serine/threonine-protein kinase (Homo sapiens) (P31749 whole entry): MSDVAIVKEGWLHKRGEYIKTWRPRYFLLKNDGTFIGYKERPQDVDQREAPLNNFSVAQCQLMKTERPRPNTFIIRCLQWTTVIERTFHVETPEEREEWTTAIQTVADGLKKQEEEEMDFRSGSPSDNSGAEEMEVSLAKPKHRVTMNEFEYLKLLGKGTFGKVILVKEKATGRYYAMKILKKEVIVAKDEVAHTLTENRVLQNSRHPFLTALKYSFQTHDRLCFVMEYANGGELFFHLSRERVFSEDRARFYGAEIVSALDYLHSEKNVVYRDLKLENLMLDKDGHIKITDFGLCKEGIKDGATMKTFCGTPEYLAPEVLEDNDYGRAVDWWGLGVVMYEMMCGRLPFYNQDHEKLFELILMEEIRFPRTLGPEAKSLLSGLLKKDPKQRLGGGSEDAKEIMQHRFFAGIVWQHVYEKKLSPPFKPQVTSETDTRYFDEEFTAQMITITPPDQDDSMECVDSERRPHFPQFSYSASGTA

SMILES	inhibition [1]	inhibition [2]	inhibition [3]	inhibition [4]	inhibition [5]	inhibition [6]	inhibition [7]	inhibition [8]	inhibition [9]	inhibition [10]
Cc1cc(-c2ccccn2)cc(C)c1/C=C/c1cncc(-c2nn[nH]n2)c1	1.14%	0.85%	0.53%	1.57%	2.14%	2.17%	5.67%	1.26%	9.3%	7.66%
COC(=O)c1ccc2c(c1)C(=Cc1cc(Br)c(O)c(Br)c1)C(=O)N2	0.91%	0.66%	0.67%	1.05%	1.09%	2.88%	7.82%	43.5%	12.8%	28.4%
Nc1nccc(-c2c(-c3ccc(F)cc3)ncn2CCCN2CCOCC2)n1	1.68%	1.55%	2.52%	0.79%	1.64%	3.69%	4.54%	5.62%	2.89%	8.32%
Cc1cc(O)cc(C)c1/C=C/c1cncc(C(=O)N(C)C)c1	0.52%	0.6%	2.14%	0.78%	1.44%	1.3%	3.76%	0.05%	0%	-6.95%
NS(=O)(=O)c1ccc(NC=C2C(=O)Nc3ccc4ncsc4c32)cc1	1.23%	-0.15%	2.3%	2.59%	0.79%	2.77%	6.28%	35.5%	6.78%	22.4%
NS(=O)(=O)c1ccc(N/N=C2\C(=O)Nc3ccc(Cl)cc32)cc1	1.17%	1.19%	3.01%	2.43%	1.79%	1.82%	4.41%	8.19%	2.49%	2.98%
CS(=O)(=O)CCNCc1nc(-c2ccc3ncnc(Nc4ccc(OCc5cccc(C(F)(F)F)c5)cc4)c3c2)cs1	0.2%	-0.66%	-0.39%	0.39%	0.84%	1.91%	0.43%	0.06%	3.85%	-1.01%
NC(=O)c1sc(-n2cnc3ccccc32)cc1OCc1ccccc1Br	1.72%	1.07%	0.68%	3.59%	1.82%	4.09%	1.41%	3.01%	9.12%	4.5%
Nc1nccc(C#Cc2cncnc2Nc2ccc(OCc3cccc(F)c3)c(Cl)c2)n1	1.34%	0.92%	1.52%	1.54%	2.87%	1.85%	1.35%	-4.58%	4.51%	1.2%
CCn1c(-c2nonc2N)nc2ccc(F)cc21	0.42%	0.42%	1.94%	2.93%	1.09%	2.41%	9.58%	11.3%	5.6%	11.3%
Cc1ccc(Nc2ccnc(Nc3cccc(C(N)=O)c3)n2)cc1O	-3.35%	-2.06%	-1.66%	-2.15%	-2.03%	-1.07%	1.49%	6.26%	1.62%	0.17%
COc1cc(/C=N/Nc2ncnc3c2cnn3C(C)C)ccc1O	-0.05%	-2.56%	0.47%	-1.58%	0.98%	-1.46%	4.24%	77.6%	1.66%	7.37%
FC(F)(F)c1ccc(-c2nn3ncccc3c2-c2ccnc(Nc3ccc4c(c3)OCCO4)n2)cc1	0.91%	0.98%	0.17%	0.25%	-0.63%	-0.79%	1.14%	12.6%	4.88%	11.6%
c1ccc(Nc2ncc(-c3ccccc3)o2)cc1	1.4%	0.83%	0.54%	2.99%	1.75%	3.46%	4.61%	4.8%	9.62%	4.71%
COc1cccc(-n2nc(C)c3c(N/N=C(\C)c4ccncc4)ncnc32)c1	-0.15%	-0.16%	-0.34%	0.3%	-0.78%	3.59%	0.75%	1.13%	3.79%	0.01%
N#Cc1c(NC(=O)c2ccccc2F)sc2c1CCCC2	-0.97%	-1.21%	-1.71%	-1.01%	-1.05%	-0.44%	1.29%	2.2%	2.28%	-1.97%
COc1cccc(-n2ncc3c(N/N=C/c4ccc(C)cc4)ncnc32)c1	1.26%	0.76%	1.76%	1.75%	0.43%	1.94%	4.73%	5.93%	11.7%	7.9%

SMILES	inhibition [1]	inhibition [2]	inhibition [3]	inhibition [4]	inhibition [5]	inhibition [6]	inhibition [7]	inhibition [8]	inhibition [9]	inhibition [10]
ON=C1CCc2cc(-c3nc(C4CCNCC4)[nH]c3-c3ccncc3)ccc21	0.07%	-0.21%	0.72%	-1.73%	-0.56%	0.98%	0.43%	-2.74%	-0.92%	1.83%
COc1cccc(-n2ncc3c(N/N=C/c4ccc(S(C)(=O)=O)cc4)ncnc32)c1	-3.17%	-2.91%	-3.17%	-2.73%	-8.29%	-3.66%	1.17%	-1.78%	-0.35%	0.56%
CCCN1CCCC(c2ccc(Nc3nc(Nc4cc(F)ccc4C(N)=O)c4cc[nH]c4n3)c(OC)c2)C1 (stereo not given)	0.39%	0.27%	1.85%	1.92%	0.52%	2.18%	5.66%	25.3%	3.88%	16.6%
CN1CCN(C(=O)c2ccc(NC(=O)Nc3ccc(N(C)c4ccnc(Nc5ccc(CS(C)(=O)=O)cc5)n4)cc3)cc2)CC1	0.3%	-0.86%	-0.33%	1.06%	0.49%	1.64%	2.2%	1.86%	4.4%	0.44%
Cc1ccc2c(-c3ccnc(Nc4cccc(C(F)(F)F)c4)n3)c(-c3ccccc3)nn2n1	0.89%	1.19%	0.8%	2.31%	0.73%	4.19%	2.15%	2.48%	10.5%	3.2%
CCOc1nccc2c1nc(-c1nonc1N)n2CC	0.82%	1.86%	1.97%	1.44%	0.46%	1.25%	4.85%	18.1%	3.99%	8.26%
COc1cc2ncnc(Nc3ccc4c(cnn4Cc4ccccc4)c3)c2cc1OC	-0.49%	0.77%	0.99%	1%	0.08%	2.09%	-0.46%	2.17%	9.43%	2.89%
CCn1c(-c2nonc2N)nc2c(C#CC(C)(C)O)nc(OCCNC)cc21	20.8%	67.4%	33.1%	75.3%	23.1%	68.2%	4.94%	3.62%	9.11%	2.53%
COc1cc2ncn(-c3cc(OCc4ccccc4S(C)(=O)=O)c(C#N)s3)c2cc1OC	1.44%	1.02%	2.07%	1.33%	2.7%	1.68%	13.8%	3.6%	8.51%	40.4%
O=S(=O)(CCOCc1ccc(-c2ccc3ncnc(Nc4ccc(OCc5cccc(F)c5)c(Cl)c4)c3c2)o1)c1ccccc1	-0.1%	-0.35%	0.2%	1.21%	-0.84%	3.06%	0.84%	0.78%	7.97%	4.68%
Nc1ccc(C#Cc2cncnc2Nc2ccc(OCc3cccc(F)c3)c(Cl)c2)cc1	0.15%	1.42%	1.06%	1.24%	0.3%	2.19%	0.63%	0.83%	5.58%	1.26%
COc1ccc(-c2nn3ncccc3c2-c2ccnc(Nc3cccc(C(F)(F)F)c3)n2)cc1	0.68%	0.72%	1.23%	1.84%	0.37%	1.95%	3.32%	2.16%	5.25%	1.87%
O=C1Nc2ccccc2/C1=C/Nc1ccc2[nH]c(=O)[nH]c2c1	0.44%	0.45%	1.75%	2.21%	1%	1.86%	8.17%	23.7%	4.17%	15.9%
C[C@@H](Oc1cc(-n2cnc3ccc(OC[C@@H](O)CO)cc32)sc1C(N)=O)c1ccccc1Cl	-0.94%	-0.9%	-0.48%	-0.32%	0.07%	-0.44%	1.08%	4.23%	-4.63%	3.37%
Cc1nc(-c2ccccc2)n2nc(NCCCN3CCOCC3)ncc12	0.61%	0.11%	0.45%	2.03%	0.57%	4.13%	3.41%	0.49%	5.84%	2.44%
COc1cc(Nc2nccc(-c3cnn4ncccc34)n2)cc(OC)c1	0.23%	0.24%	0.16%	0.1%	0.27%	1.18%	0.91%	-0.01%	6.32%	9.43%
